“And” between values parts separate entries of the source, which are not always exact repeats. Equal entries are not always repeated. Inconclusive results are not listed. The source made the active and inactive calls. Unless noted, calls come from the whole dose curve; as a rule, active = well fitted curve in the direction sought with a large enough effect in the repeat runs; inconclusive = weak or mixed curves; inactive = no such curve, though single readings can be large; an effect the other way counts as inactive or inconclusive.

Assay [1] can be described thus: qHTS assay for small molecules that induce genotoxicity in human embryonic kidney cells expressing luciferase-tagged ATAD5 (AID 651632). Note: nearly all actives have a fitted effect of over 15% in size. Note: potency is the fitted concentration of half-maximal effect. Particulars: HEK293T ATAD5-luciferase induction, 16 h; series mostly up to 83.3 µM. Summed up: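 A rise in luciferase signal from ATAD5-tagged HEK293T cells marks genetic stress. Cells were exposed to compounds for 16 hr at 37C, 5% CO2, then luciferase was quantified after a 30 min room-temperature incubation with Amplite.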
In general terms: In qHTS, concentration-response curves come from the screen itself.

The nature of assay [2]: qHTS assay for small molecule agonists of the p53 signaling pathway - cell viability (AID 651633; calls by dose curve; note: nearly all actives have a fitted effect of over 30% in size; note: potency is the fitted concentration of half-maximal effect). The following applies: p53RE-bla HCT-116 viability, ATP luminescence, 16 h; series mostly up to 83.3 µM. The gist of the method: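 p53RE-bla cells, seeded at 4,000 per well and rested 5 h at 37 C/5% CO2, received compounds in DMSO for 16 h at 37 C. CellTiter-Glo was then added, and luminescence was read after 30 min at room temperature to gauge cytotoxicity.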

Assay [3] can be described thus: qHTS assay for small molecules that induce genotoxicity in human embryonic kidney cells expressing luciferase-tagged ATAD5 - cell viability (AID 651634; calls by dose curve; note: nearly all actives have a fitted effect of over 25% in size; note: potency is the fitted concentration of half-maximal effect). The following applies: HEK293T ATAD5-luc cells viability, CellTiter-Fluor, 15.5 h; series mostly up to 83.3 µM. Summed up: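 Cytotoxicity counter-readout: after 15.5 hr compound treatment at 37C, live-cell protease activity in ATAD5-luciferase HEK293T cells measured by CellTiter-Fluor fluorescence, 30 min development at 37C.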

Assay [4] in a line: qHTS assay for small molecule disruptors of the mitochondrial membrane potential - cell viability (AID 720634; calls by dose curve; note: nearly all actives have a fitted effect of over 20% in size; note: potency is the fitted concentration of half-maximal effect). Particulars: HepG2 viability, ATP luminescence (CellTiter-Glo), 1 h; series mostly up to 83.2 µM. The gist of the method: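 Cytotoxicity was quantified from ATP content by CellTiter-Glo luminescence in the same wells as the MMP dye read-out. HepG2 (2,000 cells/well) were plated overnight and exposed to compounds for 1 hr at 37 C.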

Assay [5] can be described thus: qHTS assay to test for compound auto fluorescence at 590 nm (red) in HepG2 cells (AID 720674). The following applies: HepG2 autofluorescence, red 540/590 nm, 1 h; series mostly up to 46 µM. Summed up:
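Intrinsic compound fluorescence in the red window (Ex/Em 540/590 nm) is measured in attached HepG2 cells exposed for 1 hr, DMSO vehicle as baseline, benchmarked to Rose Bengal sodium.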

Assay [6] is described as follows: qHTS assay to test for compound auto fluorescence at 535 nm (green) in HepG2 cells (AID 720675). The following applies: green autofluorescence 485/535 nm, 1 h; series mostly up to 46 µM.
A short description of assay [7]: qHTS assay to test for compound auto fluorescence at 460 nm (blue) in HEK293 cells (AID 720678). Particulars: blue autofluorescence 405/460 nm; series mostly up to 46 µM. The gist of the method: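 Blue read-out at excitation 405 nm and emission 460 nm follows overnight compound exposure of HEK293 cells at 37C in 5% CO2. Activity is given as auto fluorescence equivalency to triamterene.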

Assay [8] can be described thus: qHTS assay to test for compound auto fluorescence at 590 nm (red) in HEK293 cells (AID 720679). Particulars: red autofluorescence 540/590 nm; series mostly up to 46 µM. The gist of the method: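 Red channel, Ex/Em 540/590nm; signal expressed as equivalency to Rose Bengal sodium. HEK293, 2,000 cells/well, 10% dialyzed FBS; 23 nL compound pinned after 4-5 hr attachment; overnight 37C/5% CO2 before reading.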

Assay [9] can be described thus: qHTS assay for small molecule disruptors of the mitochondrial membrane potential (AID 720635). Note: potency is the fitted concentration of half-maximal effect. Particulars: HepG2 mitochondrial membrane potential, Mito-MPS dye ratio; series mostly up to 83.2 µM. The gist of the method: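 HepG2 cells (2,000/well) attached overnight at 37C, then took compound for 1 hr at 37C, 5% CO2. Mito-MPS dye was added for 30 min; fluorescence was read at 490/535 nm (monomers) and 540/590 nm (aggregates).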

For `CN1CC[C@H](c2c(O)cc(O)c3c(=O)cc(-c4ccccc4Cl)oc23)[C@H](O)C1`, the Potency entry in assay [1], in assay [2], in assay [3], in [4], in assay [6] and in assay [7] was “inactive” throughout. The result in [5] and in [8] was inactive.
Regarding `O=[N+]([O-])c1ccc(O)c2ncccc12`, the Potency result in [1], in assay [4], in assay [6] and in assay [7] was “inactive” in each case. The results for the Potency in [2], in [3] and in assay [9] were 26.6 µM (active), 21.1 µM (active) and 6.68 µM (active), respectively. Further, the result in assay [5] and in assay [8] was inactive.
In the case of `NC(N)=NCCCCN=C(N)N`, the Potency entry in assay [1], in [2], in assay [3], in assay [4] and in assay [7] was “inactive” in each case. Also, the result in [8] was inactive.
Turning to `CC(C)c1ccc2sc3ccccc3c(=O)c2c1`, the values for the Potency in [1], in assay [4] and in [9] were 4.33 µM (active), 34.4 µM (active) and 48.6 µM (active), respectively. Also, the Potency entry in assay [2], in assay [3] and in assay [6] was “inactive” each time. The call in [5] and in assay [8] was inactive.
In the case of `N#Cc1nc(Cl)c(Cl)c(Cl)c1Cl`, the Potency is 4.86 µM (active) in assay [1], 10.9 µM (active) in assay [2] and 4.86 µM (active) in [3]. The Potency result in assay [4], in [6] and in assay [7] was “inactive” each time. The result in assay [5] and in [8] was inactive.
With `CO[C@H]1C[C@@H]2CC[C@@H](C)[C@@](O)(O2)C(=O)C(=O)N2CCCC[C@H]2C(=O)O[C@H]([C@H](C)C[C@@H]2CC[C@@H](O)[C@H](OC)C2)CC(=O)[C@H](C)C=C(C)[C@@H](O)[C@@H](OC)C(=O)[C@H](C)C[C@H](C)/C=C/C=CC=C1C`, the Potency result in assay [1], in assay [4], in assay [6] and in assay [7] was “inactive” each time. Moreover, the Potency is 21.1 µM (active) and 23.7 µM (active) in assay [2]; 29.8 µM (active) and 26.6 µM (active) in assay [3]; 17.6 µM (active) and 19.7 µM (active) in assay [9]. Further, the outcome in [5] and in [8] was inactive.
Regarding `CC[C@H](C)C(=O)O[C@H]1CCC=C2C=C[C@H](C)[C@H](CC[C@@H]3C[C@@H](O)CC(=O)O3)[C@H]21`, the Potency result in assay [1], in assay [2], in assay [3], in assay [4], in [6] and in [7] was “inactive” throughout. Moreover, the molecule was classed as inactive in assay [5] and in assay [8].
On to `c1ccc2occc2c1`, for which the Potency entry in assay [1], in assay [2], in assay [3], in assay [4], in assay [6] and in assay [7] was “inactive” each time. Further, the molecule was called inactive in assay [5] and in [8].
Turning to `CCN(CC)CCn1c(=O)c(Cc2ccc(OC)cc2)nc2ccccc21`, the Potency entry in assay [1], in [2], in assay [3], in assay [4], in assay [9] and in assay [6] was “inactive” each time. The Potency entry in assay [7] was “inactive”. Moreover, the outcome in [5] and in assay [8] was inactive.
With `COc1cc2c(cc1OC)[C@@H](Cc1cc(OC)c(OC)c(OC)c1)[N+](C)(CCCOC(=O)CC/C=C/CCC(=O)OCCC[N+]1(C)CCc3cc(OC)c(OC)cc3[C@H]1Cc1cc(OC)c(OC)c(OC)c1)CC2` (stereo partly specified), the Potency entry in [1], in [2], in [3], in assay [4], in [6] and in [7] was “inactive” each time. Moreover, in assay [8], the result was inactive.
In the case of `CCC(C)(C)c1ccc(CC(C)CN2C[C@@H](C)O[C@@H](C)C2)cc1` (stereo partly specified), the Potency entry in assay [1], in [4], in assay [6] and in assay [7] was “inactive” each time. Moreover, the Potency in assay [2] is 26.6 µM (active); in assay [9], 23.7 µM (active). Also, the outcome in assay [5] and in [8] was inactive.
Turning to `O=C(Nc1ccccc1)c1cc(Cl)ccc1O`, the Potency entry in assay [1], in [6] and in [7] was “inactive” each time. The Potency in assay [2] was 17.2 µM (active); in assay [4], 1.93 µM (active); in assay [9] it was 0.386 µM (active). Moreover, the molecule was classed as inactive in [5] and in assay [8].
Consider `CC[C@@]1([C@@H]2O[C@@H]([C@H]3O[C@@](O)(CO)[C@H](C)C[C@@H]3C)C[C@@H]2C)CC[C@H]([C@]2(C)CC[C@]3(C[C@H](O)[C@@H](C)[C@@H]([C@@H](C)[C@@H](OC)[C@H](C)C(=O)O)O3)O2)O1` (stereo in doubt), for which the Potency result in assay [1], in assay [2], in assay [4] and in assay [7] was “inactive” throughout. Moreover, the Potency in assay [3] is 0.596 µM (active). Also, the result in [8] was inactive.
Consider `N[C@@H](Cc1ccc(O)c(O)c1)C(=O)O`, for which the Potency entry in [1], in [2], in [3], in [4], in [6] and in assay [7] was “inactive” throughout. The molecule was classed as inactive in assay [5] and in assay [8].
Regarding `CN1CCN(c2ccccc2/C=C2\SCCN(c3ccc(Cl)c(Cl)c3)C2=O)CC1`, the Potency entry in [1], in [3] and in assay [7] was “inactive” throughout. Besides, the Potency in assay [2] was 61.1 µM (active). Besides, the result in assay [5] and in assay [8] was inactive.
Take `CN(C/C=C/c1ccccc1)Cc1cccc2ccccc12`: the Potency result in assay [1], in assay [2], in assay [3], in assay [4], in assay [9] and in assay [6] was “inactive” each time. For the same molecule, the Potency result in [7] is “inactive”. In addition, the molecule was classed as inactive in assay [5] and in [8].
Regarding `CCCCCCCCCCCCCCCCC(C(=O)O)C(O)(CC(=O)O)C(=O)O` (stereo unspecified), the Potency entry in assay [1], in assay [3], in assay [4] and in assay [7] was “inactive” each time. Further, in [2], the Potency is 29.8 µM (active). In addition, the molecule was called inactive in [8].
As to `c1ccc2cc3c4ccccc4c4ccccc4c3cc2c1`, the Potency entry in [1], in assay [2], in [3], in assay [6] and in [7] was “inactive” throughout. Further, the call in assay [5] and in assay [8] was inactive.
As to `CON=C1C[C@]2(C[C@@H]3C[C@@H](C/C=C(\C)C[C@@H](C)/C=C/C=C4\CO[C@@H]5[C@H](O)C(C)=C[C@@H](C(=O)O3)[C@]45O)O2)O[C@H](/C(C)=C/C(C)C)[C@H]1C`, the Potency entry in [1], in assay [4], in [6] and in [7] was “inactive” in each case. For the same molecule, the Potency in [2] was 11.9 µM (active) and 8.41 µM (active); in assay [3], 11.9 µM (active) and 8.41 µM (active); in assay [9], 13.3 µM (active). Also, the outcome in [5] and in [8] was inactive.
Turning to `CC(=O)N[C@@H](C=O)[C@H](O)[C@H](O)[C@@H](O)CO`, the Potency result in [2], in assay [3], in assay [4], in [6] and in assay [7] was “inactive” throughout. Moreover, the molecule was called inactive in assay [5] and in assay [8].
Turning to `CCSCC`, the Potency result in assay [2], in [3], in [4], in assay [6] and in assay [7] was “inactive” throughout. Moreover, the call in assay [5] and in [8] was inactive.
For `N[C@H](CO)C(=O)O`, the Potency entry in assay [1], in assay [2], in assay [4] and in assay [7] was “inactive” in each case. In addition, the molecule was classed as inactive in assay [5] and in assay [8].
For `CN(C[C@@H](CC[N+]12CCC(C3CCCCC3)(CC1)CC2)c1ccc(Cl)c(Cl)c1)C(=O)c1cc(C(F)(F)F)cc(C(F)(F)F)c1`, in [2], the Potency was 27.3 µM (active). Moreover, the molecule was classed as inactive in assay [5] and in assay [8]. Moreover, the Potency result in [6] and in assay [7] was “inactive” throughout.
`O=C(CCCCCCCCc1cccnc1)N1CCC(C=C(c2ccccc2)c2ccccc2)CC1`: the Potency in [2] was 24.3 µM (active); in assay [3] it was 61.1 µM (active); in [4] it was 19.3 µM (active); in assay [9] it was 24.3 µM (active). Further, the molecule was classed as inactive in [5] and in [8]. Besides, the Potency result in [6] and in assay [7] was “inactive” throughout.
For `Nc1ccc(N)c([N+](=O)[O-])c1`, in assay [9], the Potency was 1.09 µM (active). Besides, the outcome in [5] and in assay [8] was inactive. Besides, the Potency result in [7] was “inactive”.
As for `CN1CCN(CCCN2c3ccccc3Sc3ccc(Cl)cc32)CC1`, the Potency entry in assay [1], in assay [6] and in assay [7] was “inactive” each time. In addition, in [2], the Potency is 29.8 µM (active). Also, the molecule was classed as inactive in assay [5] and in assay [8].
As for `CN[C@H]1CC[C@@H](c2ccc(Cl)c(Cl)c2)c2ccc(S(N)(=O)=O)cc21`, the Potency entry in assay [1], in [4], in [6] and in assay [7] was “inactive” in each case. The outcome in [5] and in [8] was inactive.

For the origin of these results see PubChem BioAssay (Tox21).
